{"source": "PubChem BioAssay (Tox21)", "note": "Inconclusive results are not listed. A call without a number means that no potency is given here. The source made the active and inactive calls. The call rests on the fitted dose curve; in most records, active means well fitted cell-killing curve with a large enough effect in the repeat runs; inconclusive means weak or mixed curves, or effect the other way; inactive means flat fitted curve, though single readings scatter. Potency means the concentration at half of the fitted maximal effect."}
{"experiment": "qHTS RealTime-Glo MT Cell Viability Assay in HepG2 cells - 0 hour (AID 1224889); further: nearly all actives have a fitted effect of over 50% in size", "details": "RealTime-Glo luminescence; series mostly up to 76.8 µM", "description": "U.S. Tox21 Program National Center for Advancing Translational Sciences [NCATS] NIH Chemical Genomics Center [NCGC] U.S. Environmental Protection Agency [EPA] National Institutes of Environmental Health Sciences [NIEHS] National Toxicology Program [NTP] U.S. Food and Drug Administration [FDA] Tox21 Assay Overview: Measure of cell viability is critical in the cell-base assay. Analysis of cell viability is necessary for the characterization of cell responses to cytotoxic drugs and environmental stress. A RealTime-Glo MT Cell Viability Assay to monitor cell viability in real time of continues cell culture during 40 hours of compound treatment was used to screen Tox21 10K library compounds in HepG2 cells. The RealTime-Glo MT Cell Viability Assay is a nonlytic, homogeneous, bioluminescent method to measure cell viability in real time using a simple, plate-based method. The assay involves adding NanoLuc luciferase and a cell-permeant prosubstrate to cells in culture. Viable cells reduce the proprietary prosubstrate to generate a substrate for NanoLuc luciferase. This substrate diffuses from cells into the surrounding culture medium, where it is rapidly used by the NanoLuc Enzyme to produce a luminescent signal. The signal correlates with the number of viable cells, making the assay well suited for cytotoxicity studies.\nTox21 Assay Protocol Summary: The mixture of HepG2 cell suspension and reagents were dispensed at 600cells/6 ul/well in 1536-well tissue culture treated black solid bottom plates using a Multidrop dispenser. After the assay plates were incubated at a 37 C/5% CO2 incubator for 5 hours, 23 nL of compounds dissolved in DMSO, positive and negative controls was transferred to the assay plate by a pintool work station. The plates were incubated at 37 C for 40 hours. The luminescence intensity were measured at 0h, 8h, 16h, 24h, 32h and 40h time points using ViewLux plate reader during compound treatment."}
{"smiles": "NC(=O)c1cccc([N+](=O)[O-])c1", "Potency": "inactive"}
{"smiles": "C#C[C@]1(OC(C)=O)CC[C@H]2[C@@H]3CCC4=C/C(=N/O)CC[C@@H]4[C@H]3CC[C@@]21CC", "Potency": "inactive"}
{"smiles": "CCCCOC(=O)CO", "Potency": "inactive"}
{"smiles": "Nc1cc(Cl)c(O)c(Cl)c1", "Potency": "inactive"}
{"smiles": "CC(=O)OCC=C(C)C", "Potency": "inactive"}
{"smiles": "C=CCCC(=O)/C=C/C1C(C)=CCCC1(C)C", "note": "(stereo not given)", "Potency": "inactive"}
{"smiles": "CC(C)CCOC(=O)/C=C/c1ccccc1", "Potency": "inactive"}
{"smiles": "C#C[C@]1(OC(C)=O)CC[C@H]2[C@@H]3CCC4=C[C@@H](OC(C)=O)CC[C@@H]4[C@H]3CC[C@@]21C", "Potency": "inactive"}
{"smiles": "O=S(=O)(O)c1ccc(Nc2nc(Nc3ccc(/C=C/c4ccc(Nc5nc(Nc6ccc(S(=O)(=O)O)cc6)nc(N(CCO)CCO)n5)cc4S(=O)(=O)O)c(S(=O)(=O)O)c3)nc(N(CCO)CCO)n2)cc1", "Potency": "inactive"}
{"smiles": "CCN(CC)C(=O)c1cc(S(=O)(=O)Cc2ccccc2)c(N2CCC(c3ccccc3)CC2)cc1N(CC)CCN(C)C", "Potency": "inactive"}
{"smiles": "CCC(C)[O-].CCC(C)[O-].CCOC(=O)/C=C(/C)[O-].[Al+3]", "Potency": "inactive"}
{"smiles": "C[Si](Cl)(c1ccccc1)c1ccccc1", "Potency": "inactive"}
{"smiles": "Nc1ccc(C(=O)O)c(O)c1", "Potency": "inactive"}
{"smiles": "CC(C)=CCNc1ncnc2c1ncn2[C@@H]1O[C@H](CO)[C@@H](O)[C@H]1O", "Potency": "inactive"}
{"smiles": "O[C@@H]([C@H](O)[C@H](O)CBr)[C@H](O)CBr", "Potency": "inactive"}
{"smiles": "CCC(C)(CCC(C)C)C(=O)[O][Sn]([CH3])([CH3])[O]C(=O)C(C)(CC)CCC(C)C", "note": "(stereo not given)", "Potency": "inactive"}
{"smiles": "CC1(C)CCC[C@]2(C)[C@H]3CC(=O)O[C@]3(C)CC[C@@H]12", "Potency": "inactive"}
{"smiles": "O=C(Oc1ccccc1)Oc1ccccc1", "Potency": "inactive"}
{"smiles": "CC1=Nc2ccccc2C1(C)C", "Potency": "inactive"}
{"smiles": "Cc1c2ccccc2c(C)c2c1ccc1ccccc12", "Potency": "inactive"}
{"smiles": "OC[C@@H](O)[C@@H](O)CO", "Potency": "inactive"}
{"smiles": "Clc1sc(Cl)c(Cl)c1Cl", "Potency": "inactive"}
{"smiles": "O=C(/C=C/c1ccc(O)c(O)c1)O[C@@H](C(=O)O)[C@@H](OC(=O)/C=C/c1ccc(O)c(O)c1)C(=O)O", "Potency": "inactive"}
{"smiles": "C[C@@H](O)[C@H](N)C(=O)O", "activity change, negative = cytotoxicity": "0.322% [at 15.8 µM] (inactive)"}
{"smiles": "C=CC(=O)OCCOC(=O)C=C", "Potency": "inactive"}
{"smiles": "CN(C)Cc1ccccc1O", "Potency": "inactive"}
{"smiles": "C#Cc1ccc(-c2ccccc2F)cc1", "Potency": "inactive"}
{"smiles": "CC[N+](CC)(CC)CCOc1ccc(/C=C/c2ccccc2)cc1", "Potency": "inactive"}
{"smiles": "Cc1cc(C(C)(C)C)cc(C)c1CC1=NCCN1", "Potency": "inactive"}
{"smiles": "Cc1cc(-c2ccc(N=Nc3cc(S(=O)(=O)O)c4ccccc4c3N)c(C)c2)ccc1N=Nc1cc(S(=O)(=O)O)c2ccccc2c1N", "Potency": "inactive"}
{"smiles": "CCCCCCCCCCCCCC[N+](C)(C)C", "Potency": "inactive"}
{"smiles": "O=C(O)c1ccc2cc(C(=O)O)ccc2c1", "Potency": "inactive"}
{"smiles": "O=C1CCc2cc(OCCCCc3nnnn3C3CCCCC3)ccc2N1", "Potency": "inactive"}
{"smiles": "O=C(O)[C@H](O)[C@@H](O)[C@H](O[C@@H]1O[C@H](CO)[C@H](O)[C@H](O)[C@H]1O)[C@H](O)CO", "Potency": "inactive"}
{"smiles": "Nc1nc(N)nc(-c2cc(Cl)ccc2Cl)n1", "Potency": "inactive"}
{"smiles": "Cl[Si](Cl)(c1ccccc1)c1ccccc1", "Potency": "inactive"}
{"smiles": "O=C1OC2(c3ccc(O)cc3Oc3cc(O)ccc32)c2ccc(N=C=S)cc21", "Potency": "22.3 µM (active)"}
{"smiles": "Nc1ccc(NCCO)c([N+](=O)[O-])c1", "Potency": "inactive"}
{"smiles": "CCC(=O)C(=O)CC", "Potency": "inactive"}
{"smiles": "ClCCl", "Potency": "inactive"}
